The results in this text go back to PubChem BioAssay (NCI).

Assay [1] is described as follows: NCI Yeast Anticancer Drug Screen. Data for the rad50 strain (AID 155).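 Also: 0% = growth of vehicle-only cultures of the same strain.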 Conditions: S. cerevisiae rad50 strain growth inhibition; at 50.0 µM; stronger effect = higher value. The procedure, abridged:
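Vehicle-treated cultures provide the reference for the growth inhibition reported for compound-exposed, repair-deficient yeast.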

The nature of assay [2]: NCI Yeast Anticancer Drug Screen. Data for the mec2-1 strain (AID 157). Conditions: S. cerevisiae mec2-1 strain, at 50.0 µM, stronger effect = higher value. The method in brief:
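Vehicle-treated cultures served as reference for growth inhibition of compound-exposed mec2-1 yeast.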

Assay [3] in a line: NCI Yeast Anticancer Drug Screen. Data for the sgs1 mgt1 strain (AID 161).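 Also: 0% = growth of cultures given vehicle only.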 The conditions noted are these: S. cerevisiae sgs1 mgt1 strain, at 50.0 µM, stronger effect = higher value. The procedure, abridged:
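Read-out: growth inhibition vs vehicle controls. Cells: mutant yeast strain deficient in DNA damage repair.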

Assay [4] can be described thus: NCI Yeast Anticancer Drug Screen. Data for the cln2 rad14 strain (AID 165).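 Also: 0% = growth equal to vehicle treated cultures.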 Conditions: S. cerevisiae cln2 rad14 strain, at 50.0 µM, stronger effect = higher value. The method in brief:
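Each compound was tested on cln2 rad14 yeast. Inhibition of growth was calculated against vehicle-exposed controls.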

Assay [5] is described as follows: NCI Yeast Anticancer Drug Screen. Data for the bub3 strain (AID 167). The conditions noted are these: S. cerevisiae bub3 mutant strain, at 50.0 µM, stronger effect = higher value. The method in brief: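 Mutant yeast screening strain plus compound; vehicle-treated cultures serve as the 0% inhibition reference.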
The nature of assay [6]: NCI Yeast Anticancer Drug Screen. Data for the mlh1 rad18 strain (AID 175). Conditions: S. cerevisiae mlh1 rad18 strain growth inhibition; at 50.0 µM; stronger effect = higher value. The method in brief:
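Vehicle-treated cultures served as the reference for growth inhibition in a yeast strain carrying DNA damage repair alterations exposed to each compound.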

The structures appear in SMILES notation. This is part of a sample that, as a whole, favours compounds with a hit. Of some 79,000 tested, about 15% had one in any assay. Unmarked numbers belong to inactive results. Calls of active or inactive are those of the source. Rule as the data show it: active = growth inhibition above about 70%; inactive = the rest.

`CC1CCC2C(C)C3C(CC4C5CC=C6CC(O)CCC6(C)C5CCC43COC(=O)c3ccccc3)N2C1` (stereo unspecified): the growth inhibition in assay [1] was 44.4%; in assay [2], 16.8%; in assay [3], 55.8%; in assay [4] it was 21.4%; in assay [5], 5.95%; in assay [6], 42.6%.
In the case of `CC1=NN(c2ccccc2)C(N)C1` (stereo unspecified), the growth inhibition is 17.7% in assay [1]; 17.7% in assay [2]; 23.3% in assay [3]; 11.5% in assay [4]; 25.4% in assay [5]; 13.2% in assay [6].
With `S=C=NCCCCCCCCCCCCN=C=S`, the growth inhibition is 94.4% (active) in assay [1]; 89.5% (active) in assay [2]; 94.2% (active) in assay [3]; 58.5% in assay [4]; 89.7% (active) in assay [5]; 94.7% (active) in assay [6].
As for `O=S(=O)(O)SCC1=NCCCCN1`, the growth inhibition was -2.95% in assay [1]; -5.7% in assay [2]; -6.35% in assay [3]; -9.4% in assay [4]; -14.4% in assay [5]; 0.05% in assay [6].
As to `Cc1cccc(OCCCCCl)c1`, the growth inhibition in assay [1] was -18%; in assay [2] it was -9.7%; in assay [3] it was -8.25%; in assay [4], 10.4%; in assay [5], -20.6%; in assay [6], -9.3%.
As to `CC(C)(C)CI`, the growth inhibition is 15.6% in assay [1]; 3.85% in assay [2]; 7.65% in assay [3]; 4.9% in assay [4]; -11.2% in assay [5]; -35.3% in assay [6].
For the molecule `CCOC(=O)Oc1ccc2[nH]c3c(C)cc(N)c(C)c3c2c1`, the growth inhibition in assay [1] is 2.35%; in assay [2], -33.2%; in assay [3], -30.5%; in assay [4] it was -7.8%; in assay [5], -22.2%; in assay [6] it was -11.1%.
On to `COC(=O)c1ccc(CSc2ccccc2NC(=S)Nc2cccc(C(F)(F)F)c2)o1`, for which the growth inhibition was -3.65% in assay [1]; -20.2% in assay [2]; -1.15% in assay [3]; 4.65% in assay [4]; -18.4% in assay [5]; -7.6% in assay [6].
Turning to `C=CN1C(=O)NC(C)(CC(C)C)C1=O` (stereo unspecified), the growth inhibition in assay [1] is -1.15%; in assay [2], -10.2%; in assay [3] it was -6%; in assay [4], 6.75%; in assay [5], -7.25%; in assay [6], 18.4%.
For `CCCNC(=S)N/N=C/c1cccc(C)n1`, the growth inhibition in assay [1] was -23.3%; in assay [2] it was -26.1%; in assay [3] it was 2.15%; in assay [4], 15.2%; in assay [5], 24.2%; in assay [6], -12%.
On to `CCOC(=O)NC(=O)c1cn(CCCOC(=O)CCCCCCCCCCC(=O)OCCCn2cc(C(=O)NC(=O)OCC)c(=O)n(C)c2=O)c(=O)n(C)c1=O`, for which the growth inhibition was -22.3% in assay [1]; 8.3% in assay [2]; -24.6% in assay [3]; 15.3% in assay [4]; -2.35% in assay [5]; -19.4% in assay [6].
As to `CC(=O)NC(C(=O)Nc1ccccc1)=C(C)C`, the growth inhibition is -7.45% in assay [1]; -7.9% in assay [2]; -11.8% in assay [3]; -11.5% in assay [4]; 5.25% in assay [5]; 0.8% in assay [6].
With `CN1CCS(=O)(=O)NC(Cc2ccccc2)C(=O)N2CCCC2C1=O` (stereo unspecified), the growth inhibition in assay [1] was -6.5%; in assay [2] it was -13.2%; in assay [3], -4.5%; in assay [4], 29.6%; in assay [5] it was -11.7%; in assay [6], -8.5%.
With `CC(NC(=O)OCC[P+](c1ccccc1)(c1ccccc1)c1ccccc1)C(=O)O` (stereo unspecified), the growth inhibition is -14.2% in assay [1]; -4.35% in assay [2]; -11.6% in assay [3]; 3.45% in assay [4]; -27.1% in assay [5]; -55.2% in assay [6].
Consider `CSc1cc(Cl)c(C)cc1S(=O)(=O)NC(=O)NNc1ccc(Cl)cc1`, for which the growth inhibition is 23.9% in assay [1]; 11.2% in assay [2]; 10.6% in assay [3]; 7.55% in assay [4]; -3.75% in assay [5]; 51.6% in assay [6].
As for `COC(=O)c1c2c(cc3c1CC1(Cc4ccccc4C1=O)C3)CCC2` (stereo unspecified), the growth inhibition in assay [1] is -23.2%; in assay [2], 5.2%; in assay [3] it was 14.2%; in assay [4], -17.1%; in assay [5] it was 9.4%; in assay [6], -39.9%.
Turning to `OC(c1ccccc1)(c1ccc(-c2ccccc2)cc1)c1cccc2ccccc12` (stereo unspecified), the growth inhibition in assay [1] is 28.3%; in assay [2] it was -14.2%; in assay [3], 21.8%; in assay [4] it was 9.2%; in assay [5], -2.6%; in assay [6], 5.35%.
With `COc1cc(C2OCC3C(c4ccc(O)c(OC)c4)OCC23)ccc1O` (stereo unspecified), the growth inhibition is 6% in assay [1]; -20.4% in assay [2]; 10.9% in assay [3]; 23.4% in assay [4]; 0.2% in assay [5]; 14.6% in assay [6].
For `CCCCCCCCCCCC(=O)NC(=S)Nc1ccc(C(=O)OCC)cc1`, the growth inhibition was 29.9% in assay [1]; 31.9% in assay [2]; 57.9% in assay [3]; 1.35% in assay [4]; 29.4% in assay [5]; 45.4% in assay [6].
As to `Cc1c(C2(c3cc(C(C)C)c(O)c(CN(CC(=O)O)CC(=O)O)c3C)OS(=O)(=O)c3ccccc32)cc(C(C)C)c(O)c1CN(CC(=O)O)CC(=O)O`, the growth inhibition is 4.3% in assay [1]; 0.7% in assay [2]; -1.75% in assay [3]; 24.7% in assay [4]; 2.8% in assay [5]; 4.95% in assay [6].
For the molecule `Nc1nnc2nc(CC(=O)c3ccc4ccccc4c3)c(=O)[nH]n12`, the growth inhibition is -1.85% in assay [1]; 10.9% in assay [2]; -0.1% in assay [3]; -21.2% in assay [4]; -4.15% in assay [5]; 2.05% in assay [6].
